Test results published in PubChem BioAssay (NCATS).
Where “and” joins values, the source holds several entries; their conditions need not be identical. Identical values can stand only once. Values without a mark were called inactive. Records with an inconclusive call do not appear. For some assays here: Results with a measured potency or affinity are listed apart. Calls of active or inactive are those of the source.

Columns and labels:
[1] = Ebola virus entry assay, blue channel fluorescence
[2] = Ebola virus entry assay, green fluorescence channel
[3] = Ebola virus entry assay, ratio channel readout
[4] = Ebola virus entry assay, blue channel fluorescence; remark: listed apart in the source
[5] = Ebola virus entry reporter assay, green channel fluorescence
[6] = Ebola virus entry cell assay, ratio channel
[7] = Ebola virus entry assay, reporter ratio channel; AC50: Channel type: primary unless noted; outcome: Channel type: primary unless noted
[8] = Ebola virus entry assay, blue channel (ratio component)
[9] = qHTS Assay for Identifying Gametocytocidal Compounds (AID 743244; active means well fitted curve in the direction sought with a large enough effect; an effect the other way counts as inactive or inconclusive;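 further: on the % scale 0 is the no-effect control and ±100 the full control effect; actives lower the fluorescent signal which means gametocytes are killed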); conditions: P. falciparum 3D7 stage III-V gametocytes, alamarBlue, 72 h; max response: stronger effect = lower value
How it was run: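 3D7 gametocytes, stages III–V, 20,000/well; cpd 72 h, 37 °C/5% CO2; + alamarBlue 24 h; fluor. Ex 525/Em 598.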

[10] = qHTS assay for cell viability of HEK293 cells (AID 743288; active means well fitted curve in the direction sought with a large enough effect; an effect the other way counts as inactive or inconclusive; further: on the % scale 0 is the no-effect control and ±100 the full control effect; nearly all actives have a fitted effect of over 50% in size); conditions: ATP luminescence (CellTiter-Glo), 18 h, stronger effect = lower value
How it was run: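 Parental HEK293 cells, 2,000 per well, preincubated at least 5 h at 37 C, then exposed to compounds in DMSO for 18 h at 37 C. Viability by CellTiter-Glo ATP luminescence after 30 min at room temperature.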

CC(=O)NCCCS(=O)(=O)O
outcome [1]: inactive
outcome [2]: inactive
outcome [3]: inactive
outcome [4]: inactive
outcome [5]: inactive
outcome [6]: inactive

Nc1nc(Cl)nc2c1ncn2[C@H]1C[C@H](O)[C@@H](CO)O1
outcome [1]: inactive
outcome [2]: inactive
outcome [3]: inactive
outcome [4]: inactive
outcome [6]: inactive

CC(=O)NC[C@H]1CN(c2ccc(N3CCOCC3)c(F)c2)C(=O)O1
outcome [1]: inactive
outcome [2]: inactive
outcome [3]: inactive
outcome [4]: inactive
outcome [6]: inactive

C=CC1=C(C(=O)O)N2C(=O)[C@@H](NC(=O)/C(=N\O)c3csc(N)n3)[C@H]2SC1 (stereo in doubt)
outcome [1]: inactive
outcome [2]: inactive
outcome [3]: inactive
outcome [4]: inactive
outcome [6]: inactive

O=C(O)C[C@H](O)C[C@H](O)/C=C/c1c(C2CC2)nc2ccccc2c1-c1ccc(F)cc1
outcome [1]: inactive
outcome [2]: inactive
outcome [3]: inactive
outcome [6]: inactive

CO[C@H]1C[C@@H]2CC[C@@H](C)[C@@](O)(O2)C(=O)C(=O)N2CCCC[C@@H]2C(=O)O[C@H]([C@H](C)C[C@@H]2CC[C@H](OCCO)[C@H](OC)C2)CC(=O)[C@H](C)C=C(C)[C@@H](O)[C@@H](OC)C(=O)[C@H](C)C[C@H](C)C=CC=CC=C1C
outcome [1]: inactive
outcome [2]: inactive
outcome [3]: inactive
outcome [7]: inactive [Channel type: confirmation]
outcome [8]: inactive
AC50 [6]: 14.1 µM (active)

CC(=O)O[C@H]1C(=O)[C@@]2(C)[C@H]([C@H](OC(=O)c3ccccc3)[C@]3(O)C[C@H](OC(=O)[C@H](O)[C@@H](NC(=O)c4ccccc4)c4ccccc4)C(C)=C1C3(C)C)[C@]1(OC(C)=O)CO[C@@H]1C[C@@H]2O
outcome [1]: inactive
outcome [2]: inactive
outcome [3]: inactive
outcome [5]: inactive
outcome [6]: inactive

Cc1nnc2n1-c1ccc(Cl)cc1C(c1ccccc1Cl)=NC2
max response [9]: -0.695%
outcome [1]: inactive
outcome [2]: inactive
outcome [3]: inactive
outcome [4]: inactive
outcome [6]: inactive

COc1cc([C@@H]2c3cc4c(cc3C(O[C@@H]3O[C@@H]5CO[C@@H](C)O[C@H]5[C@H](O)[C@H]3O)C3COC(=O)[C@@H]32)OCO4)cc(OC)c1OP(=O)(O)O (stereo not given in full)
AC50 [1]: 7.08 µM (active)
outcome [2]: inactive
AC50 [3]: 7.08 µM (active)
AC50 [6]: 7.08 µM (active)

CN1C(=O)C(O)N=C(c2ccccc2)c2cc(Cl)ccc21 (stereo not given)
max response [9]: 6.95%
outcome [1]: inactive
outcome [2]: inactive
outcome [3]: inactive
outcome [4]: inactive
outcome [6]: inactive

CN1[C@@H]2CC[C@H]1CC(OC(c1ccccc1)c1ccccc1)C2 (stereo not given in full)
AC50 [1]: 5.01 µM (active)
outcome [2]: inactive
AC50 [3]: 3.55 µM (active)
outcome [7]: inactive [Channel type: confirmation]
outcome [8]: inactive
AC50 [6]: 3.55 µM (active)

COC(=O)C(c1ccccc1)C1CCCCN1 (stereo not given)
max response [9]: -2.03%
max response [10]: -2.58% and -3.35%
outcome [1]: inactive
outcome [2]: inactive
outcome [3]: inactive
outcome [4]: inactive
outcome [6]: inactive
